Test [1] in a line: small molecules captured by biotinylated probe aFSTL3 – biochemical, small-molecule microarray, fluorescence 635/667, stem cell growth factor project, primary screen (AID 1064).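 Further: measures binding of the biotinylated anti-FSTL3 antibody to printed compounds.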 The note with it: higher = more signal.
Test [2] can be described thus: binders from COS7 lysate, DM2A8 probe, primary screen, torsin A project, cell lysate, small-molecule microarray, fluorescence 635/667 (AID 1065). The note with it: higher = more signal, COS7 lysate expressing mutant human TOR1A.
A short description of test [3]: small molecules captured by biotinylated probe aFGF2 – biochemical, small-molecule microarray, fluorescence 635/667, stem cell growth factor project, primary screen (AID 1067).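 Further: measures binding of biotinylated aFGF2 protein to printed compounds on slides; z-score merges feature fluorescence and signal-to-noise across triplicate slides.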 The note with it: higher = more signal.
Test [4] in a line: small molecules captured by biotinylated probe aFGF10 – biochemical, small-molecule microarray, fluorescence 635/667, stem cell growth factor project, primary screen (AID 1071).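 Further: score merges 667 nm spot intensity and signal to noise from triplicate slides.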 The following applies: higher = more signal.
Test [5] concerns the target Neurogenic locus notch homolog protein 2 (Homo sapiens) (UniProt Q04721). Kind of test: small molecules binding Notch2 protein – biochemical, small-molecule microarray, 635 nm fluorescence, stem cell growth factors, primary screen (AID 1073). The note with it: higher = more signal.
Test [6] addresses Pro-neuregulin-1, membrane-bound isoform (Homo sapiens) (UniProt Q02297). Kind of test: small molecules binding neuregulin-1 protein – biochemical, small-molecule microarray, fluorescence 635/667, psychiatric disease protein project, primary screen (AID 1075).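 Further: score combines 667 nm spot fluorescence with signal to noise.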 The following applies: NRG1 binding, 635 nm fluorescence, higher = more signal.
Test [7] relates to Neuregulin-1 EGF-like domain. Nature of the test: small molecules binding NRG1 EGF domain – biochemical, small-molecule microarray, 635 nm fluorescence, primary screen (AID 1081).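 Further: binding of the protein to compounds printed on small-molecule microarray slides.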 The note with it: higher = more signal.
Test [8] can be described thus: FRG1 expression reporter modulators in myotubes – cell-based, C2C12 myotubes, firefly/Renilla luciferase, luminescence, FRG1 inhibition for FSHD, primary screen (AID 1084). The following applies: FRG1 promoter luciferase, higher = more signal, called active from +8 up or from −8 down.
Test [9] in a line: small molecules captured by biotinylated probe aFST – biochemical, small-molecule microarray, fluorescence 635/667, stem cell growth factor project, primary screen (AID 1086).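 Further: score merges 667 nm fluorescence with signal-to-noise of each printed compound spot.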 The note with it: higher = more signal.
Test [10] can be described thus: binders of probe aHhip on microarray, primary screen, stem cell growth factor project, biochemical, small-molecule microarray, fluorescence 635/667 (AID 1087).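 Further: score merges spot fluorescence at 667nm with spot signal to noise ratio.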 The note with it: higher = more signal.
The subject of test [11] is PRMT1 (protein arginine N-methyltransferase 1). Nature of the test: small molecules binding arginine methyltransferase PRMT1 – biochemical, small-molecule microarray, 635 nm fluorescence, primary screen (AID 1088).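 Further: binding of Prmt1 protein to compounds spotted on small-molecule microarray slides.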 The following applies: higher = more signal.
Test [12] can be described thus: growth effects on S. cerevisiae YJM789 – YJM789 clinical isolate, OD600, 24 h, basal, primary screen (AID 1089).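 Further: growth of clinical yeast isolate S. cerevisiae YJM 789 seeded 1000 cells per well; test concentration not given here.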 The following applies: higher = more signal, called active from +8 up or from −8 down.
Test [13] in a line: S. pombe growth modifiers, basal conditions – strain 972, OD600, 24 h, no modulator, primary screen (AID 1090).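 Further: basal condition with compound alone and no growth modifier present; test concentration not given here.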 The following applies: S. pombe 972 growth, higher = more signal, called active from +8 up or from −8 down.
Test [14] is described as follows: budding yeast growth modifiers under rapamycin – strain BY4716, OD600, 96 h, primary screen (AID 1091). Further: test concentration not given here. The note with it: S. cerevisiae BY4716 + rapamycin, higher = more signal, called active from +8 up or from −8 down.
The target of test [15] is Torsin-1A-interacting protein 2 (Homo sapiens) (UniProt Q8NFQ8). Kind of test: small molecules binding lysate-expressed LULL1 – cell lysate, human LULL1 lysate, 635/667 nm fluorescence, primary screen (AID 1092).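 Further: probe is lysate of COS7 cells overexpressing human LULL1; score merges per-feature 667 nm fluorescence with signal-to-noise.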 The following applies: small-molecule microarray, hLULL1 lysate binding, 635 nm fluorescence; higher = more signal.
A short description of test [16]: optical density change of DRC41 E. coli – strain DRC41, OD650, 24 h, E. coli filamentation project, primary screen (AID 1093).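 Further: MC1000 strain lacking acrAB efflux and sulA so SOS filamentation is blocked; test concentration not given here.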 The note with it: E. coli DRC41 growth, higher = more signal, called active from +8 up or from −8 down.
Test [17] can be described thus: probe aLefty2 binding to arrayed compounds – biochemical, biotinylated probe, 635/667 nm fluorescence, primary screen (AID 1094).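 Further: score merges spot fluorescence near 667 nm with spot signal-to-noise ratio.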 The following applies: small-molecule microarray, higher = more signal.
The test system of test [18] is Noggin (protein binding on small-molecule microarray). Kind of test: small molecules binding Noggin protein – biochemical, 635/667 nm fluorescence, primary screen (AID 1095).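 Further: score merges 667 nm feature fluorescence with signal to noise over triplicate slides.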 The note with it: 635 nm fluorescence, higher = more signal.
The target of test [19] is Neurogenic locus notch homolog protein 3 (Homo sapiens) (UniProt Q9UM47). Kind of test: small molecules binding NOTCH3 protein – biochemical, 635/667 nm fluorescence, primary screen (AID 1096). The note with it: small-molecule microarray, 635 nm fluorescence, higher = more signal.
The nature of test [20]: probe aEGFR binding to arrayed compounds – biochemical, biotinylated probe, 635/667 nm fluorescence, primary screen (AID 1097).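 Further: probe is a biotinylated anti-EGFR antibody binding compounds printed on slides; score combines fluorescence near 667 nm and signal to noise of each spot.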 The following applies: small-molecule microarray, higher = more signal.

Here are results for 5 compounds from PubChem BioAssay.

Each structure is given as a SMILES string. The source made the active and inactive calls.

Neurogenic locus notch homolog protein 2 (Homo sapiens), sequence (Q04721 whole entry, looked up, canonical isoform): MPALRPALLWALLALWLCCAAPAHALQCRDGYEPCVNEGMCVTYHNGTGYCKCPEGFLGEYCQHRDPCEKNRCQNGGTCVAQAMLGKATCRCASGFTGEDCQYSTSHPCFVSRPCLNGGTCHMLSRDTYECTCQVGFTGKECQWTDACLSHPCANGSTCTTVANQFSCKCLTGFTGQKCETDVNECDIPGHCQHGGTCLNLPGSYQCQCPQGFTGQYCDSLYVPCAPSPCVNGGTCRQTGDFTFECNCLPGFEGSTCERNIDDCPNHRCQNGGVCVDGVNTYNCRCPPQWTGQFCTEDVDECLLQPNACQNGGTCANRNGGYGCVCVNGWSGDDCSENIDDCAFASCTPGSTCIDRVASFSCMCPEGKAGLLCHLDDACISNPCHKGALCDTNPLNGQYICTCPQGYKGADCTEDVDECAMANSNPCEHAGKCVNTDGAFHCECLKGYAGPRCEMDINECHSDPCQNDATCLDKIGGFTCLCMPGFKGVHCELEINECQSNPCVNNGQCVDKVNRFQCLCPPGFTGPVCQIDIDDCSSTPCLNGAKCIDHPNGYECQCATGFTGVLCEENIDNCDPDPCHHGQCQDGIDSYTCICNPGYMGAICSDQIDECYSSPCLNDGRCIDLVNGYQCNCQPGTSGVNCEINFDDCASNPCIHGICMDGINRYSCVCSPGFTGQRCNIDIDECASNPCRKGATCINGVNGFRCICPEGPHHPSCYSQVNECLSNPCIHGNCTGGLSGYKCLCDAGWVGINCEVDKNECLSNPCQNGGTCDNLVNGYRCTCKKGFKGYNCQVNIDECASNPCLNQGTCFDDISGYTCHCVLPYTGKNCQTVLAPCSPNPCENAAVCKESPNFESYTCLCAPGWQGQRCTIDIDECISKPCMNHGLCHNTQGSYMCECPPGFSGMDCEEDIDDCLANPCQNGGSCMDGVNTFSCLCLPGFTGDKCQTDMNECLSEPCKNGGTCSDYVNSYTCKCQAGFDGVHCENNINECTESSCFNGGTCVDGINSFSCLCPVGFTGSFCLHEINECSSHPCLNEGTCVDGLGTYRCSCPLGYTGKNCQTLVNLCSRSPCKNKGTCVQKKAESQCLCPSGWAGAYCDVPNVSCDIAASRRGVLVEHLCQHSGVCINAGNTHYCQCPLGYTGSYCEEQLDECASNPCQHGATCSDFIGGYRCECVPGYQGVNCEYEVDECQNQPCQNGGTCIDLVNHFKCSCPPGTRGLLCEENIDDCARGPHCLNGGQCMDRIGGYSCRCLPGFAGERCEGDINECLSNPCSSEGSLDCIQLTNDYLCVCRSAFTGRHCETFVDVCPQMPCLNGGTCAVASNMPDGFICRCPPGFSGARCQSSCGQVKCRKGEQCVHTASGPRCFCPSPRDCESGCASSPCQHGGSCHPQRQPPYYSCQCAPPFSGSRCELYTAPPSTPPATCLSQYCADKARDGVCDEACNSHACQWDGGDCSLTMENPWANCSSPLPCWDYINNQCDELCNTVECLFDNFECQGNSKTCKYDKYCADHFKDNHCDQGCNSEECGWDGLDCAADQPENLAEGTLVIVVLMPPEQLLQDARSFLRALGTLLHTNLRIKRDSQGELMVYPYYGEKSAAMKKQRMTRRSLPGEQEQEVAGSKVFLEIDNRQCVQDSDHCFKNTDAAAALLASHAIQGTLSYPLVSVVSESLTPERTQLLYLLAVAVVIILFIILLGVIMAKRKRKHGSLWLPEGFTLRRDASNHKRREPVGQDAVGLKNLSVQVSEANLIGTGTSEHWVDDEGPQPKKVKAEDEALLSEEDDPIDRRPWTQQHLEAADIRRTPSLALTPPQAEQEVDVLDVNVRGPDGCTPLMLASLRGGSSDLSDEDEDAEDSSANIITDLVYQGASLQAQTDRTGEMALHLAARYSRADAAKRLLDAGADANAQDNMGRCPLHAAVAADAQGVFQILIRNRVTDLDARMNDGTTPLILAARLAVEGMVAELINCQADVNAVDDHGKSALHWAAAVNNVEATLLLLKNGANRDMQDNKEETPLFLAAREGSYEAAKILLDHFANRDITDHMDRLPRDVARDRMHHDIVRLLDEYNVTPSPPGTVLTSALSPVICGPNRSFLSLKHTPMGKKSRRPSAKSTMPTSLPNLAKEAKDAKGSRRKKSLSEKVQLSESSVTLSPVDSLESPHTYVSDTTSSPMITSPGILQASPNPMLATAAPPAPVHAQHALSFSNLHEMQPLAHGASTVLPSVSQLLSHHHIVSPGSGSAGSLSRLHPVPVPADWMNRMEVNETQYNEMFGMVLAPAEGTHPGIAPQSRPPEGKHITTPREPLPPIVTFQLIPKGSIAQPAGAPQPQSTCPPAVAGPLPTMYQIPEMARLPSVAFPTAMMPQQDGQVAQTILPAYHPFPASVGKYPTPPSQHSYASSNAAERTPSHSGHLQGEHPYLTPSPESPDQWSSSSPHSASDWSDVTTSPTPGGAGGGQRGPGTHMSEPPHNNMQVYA
Pro-neuregulin-1, membrane-bound isoform (Homo sapiens), sequence (Q02297 whole entry, looked up, the tested form may be a part, canonical isoform): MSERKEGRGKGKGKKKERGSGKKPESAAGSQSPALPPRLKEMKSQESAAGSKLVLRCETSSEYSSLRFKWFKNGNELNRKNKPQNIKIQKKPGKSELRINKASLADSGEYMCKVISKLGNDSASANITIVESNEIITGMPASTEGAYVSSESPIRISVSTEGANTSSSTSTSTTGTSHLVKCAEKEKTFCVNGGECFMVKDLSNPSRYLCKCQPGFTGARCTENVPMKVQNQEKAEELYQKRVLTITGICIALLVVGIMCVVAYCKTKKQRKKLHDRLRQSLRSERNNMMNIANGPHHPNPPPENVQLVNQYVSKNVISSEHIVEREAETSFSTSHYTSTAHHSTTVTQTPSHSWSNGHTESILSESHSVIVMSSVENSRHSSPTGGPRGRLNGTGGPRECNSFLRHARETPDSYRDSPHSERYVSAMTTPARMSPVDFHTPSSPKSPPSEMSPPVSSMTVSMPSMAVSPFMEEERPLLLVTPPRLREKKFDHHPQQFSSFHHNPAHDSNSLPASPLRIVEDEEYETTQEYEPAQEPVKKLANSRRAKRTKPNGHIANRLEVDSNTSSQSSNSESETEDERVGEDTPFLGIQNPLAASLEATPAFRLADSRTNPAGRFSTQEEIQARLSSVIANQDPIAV
Torsin-1A-interacting protein 2 (Homo sapiens), sequence (Q8NFQ8 whole entry, looked up): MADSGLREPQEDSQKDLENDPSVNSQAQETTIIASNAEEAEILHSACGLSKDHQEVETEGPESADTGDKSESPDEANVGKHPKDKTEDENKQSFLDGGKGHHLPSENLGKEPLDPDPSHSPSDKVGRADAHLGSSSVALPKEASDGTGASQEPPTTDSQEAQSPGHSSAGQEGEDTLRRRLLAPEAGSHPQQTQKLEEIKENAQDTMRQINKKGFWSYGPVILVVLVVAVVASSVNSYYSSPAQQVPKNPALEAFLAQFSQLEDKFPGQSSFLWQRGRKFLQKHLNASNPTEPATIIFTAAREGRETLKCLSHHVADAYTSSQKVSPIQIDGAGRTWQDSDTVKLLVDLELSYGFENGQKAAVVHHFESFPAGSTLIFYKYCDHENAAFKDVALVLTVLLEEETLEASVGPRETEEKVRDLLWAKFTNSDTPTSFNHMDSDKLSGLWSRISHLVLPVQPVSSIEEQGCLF

As for `COCC(=C=CC[C@@H](O)c1cccc(OCCO)c1)C[C@@H](O)c1ccccn1`, the composite z-score in [1] was -0.19; in test [2], 0.0883; in [3], -0.0707; in [4] it was 0.338; in test [5] it was -0.17; in [6] it was 1.11. Also, the composite z-score was 1.3 in test [7]; -0.27 in [9]; 0.176 in [10]; 0.523 in test [11]; 1.12 in [15]; -0.193 in test [17]. Further, the results for the composite z-score in test [18], in test [19] and in [20] were 0.657, 0.599 and -0.137, respectively. Besides, the z-score in [8] was 0.93 (inactive); in test [12], 1.09 (inactive); in test [13], -0.416 (inactive); in test [14], -0.648 (inactive); in test [16], 0.257 (inactive).

As to `O=C1C[C@@](C(=O)NCCN2CCOCC2)(c2ccc([N+](=O)[O-])cc2)[C@@H](c2ccc(CO)cc2)N1CC12CC3CC(CC(C3)C1)C2`, the composite z-score in [1] is -0.243; in [2], 0.667; in test [3], -0.0692; in test [4] it was 0.573; in [5], 1.51; in test [6] it was 1.58. Further, the composite z-score was 1.39 in test [7]; 0.669 in test [9]; 0.155 in test [10]; 1.53 in test [11]; 3.31 in test [15]; 0.0211 in test [17]. Further, the results for the composite z-score in test [18], in test [19] and in test [20] were 1.4, 1.09 and 0.0778, respectively. For the same compound, the z-score in test [8] is -2.76 (inactive); in [12] it was -1.41 (inactive); in test [13] it was -17.2 (active); in test [14] it was -1.37 (inactive); in test [16] it was -2.26 (inactive).

As to `C=CCC(OC(C)=O)[C@@H]1[C@@H](N(Cc2ccc(-c3ccccc3)cc2)C(=O)Cc2ccc(OC)cc2)c2cc(OCCCO)ccc2N1C(=O)Cc1ccc2ccccc2c1` (stereo not given in full), the composite z-score was -0.214 in [1]; 0.735 in test [2]; -0.0891 in test [3]; 0.0163 in test [4]; -0.299 in test [5]; -0.32 in [6]. The composite z-score in test [7] is -0.504; in test [9] it was 0.0346; in test [10], -0.144; in test [11], -0.137; in [15], 1.09; in test [17], -0.153. Moreover, the composite z-score in test [18] was -0.688; in [19] it was -0.0042; in test [20], -0.177. The z-score was -0.952 (inactive) in test [8]; -0.74 (inactive) in test [12]; -0.619 (inactive) in [13]; -0.238 (inactive) in [14]; -0.263 (inactive) in [16].

On to `COCCOC(=O)N1C(=O)[C@@]2(c3cc(C#CCC(C(=O)OC)C(=O)OC)ccc31)[C@H](C(=O)N1CCN(c3ncccn3)CC1)[C@H]1C(=O)O[C@H](c3ccccc3)[C@H](c3ccccc3)N1[C@@H]2c1ccccc1OCCO`, for which the composite z-score in test [1] is -0.486; in test [2] it was 0.51; in test [3], 0.0247; in [4] it was 0.86; in test [5], 1.32; in [6] it was 0.841. Also, the composite z-score in test [7] is 1.27; in [9] it was 0.495; in [10], -0.0346; in test [11], 1.55; in test [15] it was 1.88; in [17], -0.0726. Also, the composite z-score in test [18] amounted to 1.71; in test [19] it was 1.06; in test [20] it was 0.0537. Besides, the z-score in [8] is 0.131 (inactive); in test [12], 1.59 (inactive); in [13], 1.33 (inactive); in [14], 6.3 (inactive); in test [16] it was 0.156 (inactive).

Turning to `CC(CO)N1C(=O)[C@@H]2C3C(=O)OCCC/C=C\[C@H]3OC23C=CCN(C(C)(C)C)C(=O)[C@@H]13` (stereo not given in full), the composite z-score in test [1] is 0.104; in [2] it was 0.733; in test [3], -0.0971; in test [4], 0.255; in test [5], 0.162; in test [6] it was 0.182. The composite z-score in test [7] was 1.17; in test [9], -0.269; in [10], 0.0373; in [11] it was 0.0207; in test [15] it was 0.478; in test [17] it was -0.216. For the same compound, the values for the composite z-score in [18], in test [19] and in [20] were 0.0872, 0.201 and -0.0905, respectively. The z-score in test [8] was -1.23 (inactive); in [12], -0.226 (inactive); in test [13], -0.911 (inactive); in [14] it was -0.706 (inactive); in test [16], -0.0054 (inactive).
